Among the test systems are HOP-62 NSCLC; NCI-H460 lung; 786-0 renal; DU-145 prostate; MALME-3M melanoma; RXF 393 renal; SF-295 CNS; UACC-257 melanoma; M14 melanoma; SNB-19 CNS; SK-MEL-2 melanoma; UO-31 renal; A498 renal; HL-60(TB) leukemia; RPMI-8226 leukemia; OVCAR-5 ovarian; OVCAR-4 ovarian; T-47D breast; HCC-2998 colon; A549/ATCC NSCLC.
Holding throughout (assay): NCI-60 one-dose screen, 48 h (100 = growth as untreated, 0 = no growth, -100 = all killed)
Common to all, as to conditions: 10 µM unless noted

The structures appear in SMILES notation. About 83,000 compounds went through this panel and 20% of them were active in at least one assay; those are over-represented in the sample as a whole.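 96-well plates, one dose, 48 hours. Percent growth reported; active if below 10.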 Unmarked numbers belong to inactive results. Activity calls are given as the source filed them.

Take `Nc1ncnc2c1c(C(=O)NO)cn2C1OC(CO)C(O)C1O` (stereo unspecified): the growth in the experiment on HOP-62 NSCLC was 5.73% (active); in the experiment with NCI-H460 lung, -21.6% (active); in the experiment on 786-0 renal, 9.38% (active); in the experiment on DU-145 prostate, -32.1% (active); in the experiment with MALME-3M melanoma, -41.1% (active); in the experiment with RXF 393 renal, -26.9% (active). Moreover, the growth in the experiment with SF-295 CNS was -47.6% (active); with UACC-257 melanoma it was -48% (active); with M14 melanoma, -53.8% (active); in the experiment with SNB-19 CNS, 11.9%; in the experiment with SK-MEL-2 melanoma, -18.7% (active); in the experiment with UO-31 renal, -58.2% (active). Besides, the growth in the experiment with A498 renal was -30.1% (active); in the experiment on HL-60(TB) leukemia, -43% (active); in the experiment on RPMI-8226 leukemia, -21.7% (active); in the experiment on OVCAR-5 ovarian, 16.5%; in the experiment with OVCAR-4 ovarian, 0.579% (active); in the experiment on T-47D breast it was -11.1% (active). The growth in the experiment on HCC-2998 colon was -38.7% (active).

On to `O1[As]2O[As]3O[As]1O[As](O2)O3`, for which the growth was -41.6% (active) with HOP-62 NSCLC; 3.94% (active) with NCI-H460 lung; 37.8% in the experiment with A549/ATCC NSCLC; 10.7% in the experiment on 786-0 renal; -15% (active) with MALME-3M melanoma; -47.6% (active) with RXF 393 renal. For the same compound, the growth in the experiment with SF-295 CNS is 4.61% (active); with UACC-257 melanoma, -22.1% (active); in the experiment on M14 melanoma, -24.2% (active); with SNB-19 CNS, -2.55% (active); with SK-MEL-2 melanoma it was -34.8% (active); in the experiment with UO-31 renal it was -7% (active). Moreover, the growth was 2.98% (active) with A498 renal; 1.06% (active) in the experiment on HL-60(TB) leukemia; 15.1% in the experiment with RPMI-8226 leukemia; 18.7% in the experiment on OVCAR-5 ovarian; 26.1% in the experiment on OVCAR-4 ovarian; 22.9% in the experiment on T-47D breast. Further, the growth in the experiment with HCC-2998 colon is 23.3%.

As for `CC1=C(SCCC(=O)OCC(=O)NCCC[Te]c2ccccc2)C(=O)c2ccccc2C1=O`, the growth in the experiment with HOP-62 NSCLC was -49.1% (active); in the experiment with NCI-H460 lung it was -43.1% (active); with A549/ATCC NSCLC, 0.0697% (active); with 786-0 renal, 23.2%; in the experiment on DU-145 prostate it was -6.6% (active); in the experiment on MALME-3M melanoma, -7.94% (active). The growth in the experiment with RXF 393 renal is 25%; with SF-295 CNS, -35.6% (active); in the experiment on UACC-257 melanoma, 55.1%; in the experiment with M14 melanoma, -52.4% (active); in the experiment with SNB-19 CNS, 9.54% (active); in the experiment with SK-MEL-2 melanoma it was -33.4% (active). Also, the growth in the experiment with UO-31 renal was -0.644% (active); with A498 renal, -11.8% (active); in the experiment on HL-60(TB) leukemia, -2.74% (active); in the experiment with RPMI-8226 leukemia, -8.41% (active); in the experiment with OVCAR-5 ovarian, -0.604% (active); in the experiment with OVCAR-4 ovarian, 87.4%. In addition, the figures for the growth with T-47D breast and in the experiment with HCC-2998 colon were 18.9% and 10.1%, respectively.

`COC(=O)C1CC2c3ccccc3C1c1ccccc12` (stereo unspecified): the growth was 91.3% in the experiment with HOP-62 NSCLC; 104% with NCI-H460 lung; 98.2% with A549/ATCC NSCLC; 104% in the experiment with 786-0 renal; 119% in the experiment on DU-145 prostate; 90.6% in the experiment on MALME-3M melanoma. The growth is 94.6% in the experiment with RXF 393 renal; 87.3% in the experiment with SF-295 CNS; 97.8% in the experiment on UACC-257 melanoma; 107% with M14 melanoma; 117% in the experiment with SNB-19 CNS; 103% in the experiment with SK-MEL-2 melanoma. The growth in the experiment with UO-31 renal was 83.6%; in the experiment with A498 renal, 98.4%; with HL-60(TB) leukemia it was 108%; in the experiment on RPMI-8226 leukemia, 82.1%; in the experiment with OVCAR-5 ovarian it was 104%; in the experiment on OVCAR-4 ovarian, 106%. Besides, the growth with T-47D breast is 102%; with HCC-2998 colon it was 107%.

Consider `CC(/C=N/N=C(N)N)=N\N=C(N)N`, for which the growth in the experiment with HOP-62 NSCLC was 64.2%; in the experiment on NCI-H460 lung it was 82.7%; in the experiment on 786-0 renal, 55.6%; in the experiment on DU-145 prostate, 65.5%; in the experiment with MALME-3M melanoma, 126%; in the experiment with SF-295 CNS, 85.5%. Besides, the growth in the experiment on SNB-19 CNS was 78.1%; in the experiment on SK-MEL-2 melanoma, -5.97% (active); with UO-31 renal, 46.9%; in the experiment with A498 renal, 83.9%; in the experiment on HL-60(TB) leukemia, 77.6%; in the experiment with RPMI-8226 leukemia, 74.3%. In addition, the growth was 82.1% in the experiment on OVCAR-5 ovarian, 66.3% in the experiment on OVCAR-4 ovarian, 40.8% in the experiment on T-47D breast and -62.9% (active) in the experiment on HCC-2998 colon.

For `C[C@]12CC[C@@H]3c4ccc(OC(=O)Cc5ccc(N(CCCl)CCCl)cc5)cc4CC[C@H]3[C@@H]1CC[C@@H]2OC(=O)Cc1ccc(N(CCCl)CCCl)cc1`, the growth was 110% with HOP-62 NSCLC; 125% in the experiment with NCI-H460 lung; 110% with 786-0 renal; 103% in the experiment with DU-145 prostate; 113% in the experiment on MALME-3M melanoma; 103% in the experiment with SF-295 CNS. Also, the growth with M14 melanoma is 107%; in the experiment on SNB-19 CNS, 107%; in the experiment on SK-MEL-2 melanoma, -3.92% (active); in the experiment on UO-31 renal it was 82.7%; in the experiment on A498 renal, 121%; in the experiment on HL-60(TB) leukemia, 108%. The growth in the experiment on RPMI-8226 leukemia was 123%; in the experiment with OVCAR-5 ovarian, 105%; in the experiment with OVCAR-4 ovarian, 111%; with T-47D breast it was 121%.

As to `CC(=O)Oc1ccc(Cl)cc1`, the growth was 87.8% with HOP-62 NSCLC; 101% in the experiment on NCI-H460 lung; 97.9% in the experiment with A549/ATCC NSCLC; 99.5% in the experiment on 786-0 renal; 96.7% with MALME-3M melanoma; 105% in the experiment with RXF 393 renal. Besides, the growth in the experiment with SF-295 CNS is 112%; in the experiment on UACC-257 melanoma, 95.1%; with M14 melanoma it was 98.6%; in the experiment on SNB-19 CNS, 91.2%; with SK-MEL-2 melanoma, 106%; in the experiment with UO-31 renal it was 59%. The growth with A498 renal was 82.2%; in the experiment on HL-60(TB) leukemia, 98.4%; with OVCAR-5 ovarian it was 88.7%; with OVCAR-4 ovarian it was 97.3%; in the experiment on T-47D breast, 94.2%; in the experiment with HCC-2998 colon it was 96.1%.

With `COC(=O)C(=[N+]=[N-])C(=O)OC`, the growth with HOP-62 NSCLC is 103%; with NCI-H460 lung, 106%; in the experiment with A549/ATCC NSCLC, 99.3%; with 786-0 renal, 98.3%; in the experiment with DU-145 prostate it was 112%; in the experiment on MALME-3M melanoma it was 110%. Besides, the growth in the experiment with RXF 393 renal was 102%; with SF-295 CNS, 101%; in the experiment with UACC-257 melanoma, 96.4%; in the experiment on SNB-19 CNS, 103%; with SK-MEL-2 melanoma, 91.2%; in the experiment on UO-31 renal, 88.3%. Also, the growth in the experiment on A498 renal was 100%; with HL-60(TB) leukemia it was 100%; in the experiment with RPMI-8226 leukemia, 96.4%; with OVCAR-5 ovarian it was 107%; with OVCAR-4 ovarian, 97.1%; in the experiment on T-47D breast, 109%. Also, in the experiment with HCC-2998 colon, the growth is 108%.

Regarding `COc1ccc(C(=O)c2ccc([As]=O)cc2)cc1` (stereo unspecified), the growth in the experiment with HOP-62 NSCLC is -86.1% (active); in the experiment on NCI-H460 lung, -62.5% (active); in the experiment on A549/ATCC NSCLC it was -71.8% (active); in the experiment with 786-0 renal, -99.5% (active); in the experiment with MALME-3M melanoma it was -87% (active); with RXF 393 renal, -99.6% (active). The growth with SF-295 CNS was -97.9% (active); in the experiment on UACC-257 melanoma, -95.7% (active); in the experiment on M14 melanoma it was -84% (active); in the experiment with SNB-19 CNS, -81.4% (active); in the experiment on SK-MEL-2 melanoma, -94% (active); with UO-31 renal it was -95% (active). The growth in the experiment with A498 renal is -100% (active); in the experiment on HL-60(TB) leukemia, -47.4% (active); in the experiment on RPMI-8226 leukemia, -24% (active); in the experiment on OVCAR-5 ovarian it was -84.2% (active); with OVCAR-4 ovarian, -91.4% (active); in the experiment with T-47D breast it was -77.6% (active). Further, in the experiment with HCC-2998 colon, the growth is -88.5% (active).

The values above are taken from PubChem BioAssay (NCI).
